ELG1 DNA repair: ELG1-dependent DNA repair inhibition; AID 504467; hit rate 2.3% among 330,000; HEK293T ELG1-luciferase reporter, luminescence, 16 h; DNA damage induced by 5-fluorouridine; Potency, µM (titrated, usually from 46.1 µM), hits mostly inhibitors; further: nearly all actives have a fitted effect of over 55% in size
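DMSO vehicle served as the neutral condition. Each well held 2,000 cells given 5-fluorouridine plus compound; after 16 hr at 37 °C/5% CO2, ONE-Glo was added and luciferase measured 30 min later.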
PKM2 activator: PKM2 (human) enzyme activation. P14618. purified PKM2, Kinase-Glo ATP luminescence, activation; response scale: 0% is enzyme alone, no compound. Potency, µM (top dose mostly 57.5 µM), most hits filed as activators. hit rate 0.34% among 260,000; further: nearly all actives have a fitted effect of over 55% in size
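Purified hPK-M2 (>95% pure) converted ADP (0.1 mM final) to ATP with 0.5 mM PEP in 50 mM imidazole pH7.2, KCl, MgCl2, Tween 20, BSA; 1 h at room temperature. ATP detected by Kinase-Glo luminescence.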
Tb PFK inh: blocks T. brucei phosphofructokinase; O15648; T. brucei PFK, ADP-Glo luminescence; hit rate 0.17% among 330,000; Potency, µM (highest dose often 57.5 µM), actives largely listed as inhibitors; AID 485367; further: nearly all actives have a fitted effect of over 60% in size
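ADP-Glo luminescence quantified ADP after 45 min at room temperature, with 1.25 nM T. brucei PFK, 0.1 mM ATP and 0.5 mM fructose-6-phosphate in pH 8.0 TEA buffer. qHTS titrations up to 57 µM; curves classified by quality.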
Tb PGK inh: blocks T. brucei phosphoglycerate kinase. P07378. hit rate 0.043% among 380,000. Potency, µM (titrated, usually from 57.5 µM), most hits filed as inhibitors. AID 602233. PGK/GAPDH coupled, Kinase-Glo luminescence, 60 min; further: nearly all actives have a fitted effect of over 60% in size
Target sequence (P07378 whole entry, looked up): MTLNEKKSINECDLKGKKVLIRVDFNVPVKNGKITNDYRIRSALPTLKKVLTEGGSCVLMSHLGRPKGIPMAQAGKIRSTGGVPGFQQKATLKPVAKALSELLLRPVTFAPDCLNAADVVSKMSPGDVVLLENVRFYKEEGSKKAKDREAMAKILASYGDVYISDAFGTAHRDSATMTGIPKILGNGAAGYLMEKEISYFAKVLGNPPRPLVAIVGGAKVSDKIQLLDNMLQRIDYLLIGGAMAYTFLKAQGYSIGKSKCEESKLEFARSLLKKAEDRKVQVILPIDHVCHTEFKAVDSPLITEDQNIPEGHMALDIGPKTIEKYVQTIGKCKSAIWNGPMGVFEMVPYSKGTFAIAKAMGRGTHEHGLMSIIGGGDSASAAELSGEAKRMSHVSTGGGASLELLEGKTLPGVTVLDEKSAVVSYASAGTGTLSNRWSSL
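Luminescent ATP detection (Kinase-Glo Plus) follows a 60-minute room-temperature incubation, with wells lacking PGK as controls. Buffer: 100 mM TEA (pH 7.6), 5 mM MgCl2, 0.01% Tween-20. Coupling enzyme GAPDH (100 nM final) supplies unstable 1,3-BPG in-well.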
Rango dissoc inh: inhibitors of RanGTP-induced Rango-importin beta complex dissociation | Biochemical FRET Rango-importin beta, RanGTP-induced dissociation | hit rate 0.071% among 340,000 | O95149+P62826 | Potency, µM (top dose mostly 46.1 µM); calls by dose curve; further: nearly all actives have a fitted effect of over 45% in size
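Rango FRET biosensor (snurportin-1 IBB flanked by N-terminal EYFP and C-terminal CFP10) at 0.1 uM, with 0.25 uM importin beta in PBS, 1mM DTT, 0.02% Tween-20, 0.1% BSA. 0.6 uM Ran, 2mM GTP and 0.2 uM RCC1 were then added for 45 min at room temperature. Inhibition read as loss of FRET rise.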
Rango complex inh: Rango-importin beta binding inhibition; Q14974; Rango CFP/YFP FRET sensor + importin beta, 45 min; Potency, µM (series often up to 92.2 µM); hit rate 0.031% among 340,000; AID 540263; calls by dose curve; further: nearly all actives have a fitted effect of over 15% in size
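FRET biosensor (snurportin 1 IBB flanked by EYFP and cerulean), 50 nM, with compound 5 min, then 0.125 microM importin beta in PBS, 1 mM DTT, 0.02% Tween-20, 0.1% BSA. CFP/YFP ratio read after 45 min at room temperature; pre-read flags interference.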
Hits are given with their value; 0 = inactive; ? = inconclusive; - = no result given; [ ] = dose if it differs, or a comment. A selection: hits, their analogues and other compounds. The true share with any hit is near 2.4%. Unless noted, the call rests on the fitted dose curve; in most records, active means well fitted curve in the direction sought with a large enough effect; inconclusive means small, poorly fitted or top-dose-only effect, or another doubt; inactive means no such curve, though single readings can be large; an effect the other way counts as inactive or inconclusive.

SMILES	ELG1 DNA repair	PKM2 activator	Tb PFK inh	Tb PGK inh	Rango dissoc inh	Rango complex inh
Cc1cc(NC(=O)CSc2nnc(-c3ccoc3C)o2)no1	0	16µM	0	0	0	0
COCCN(CCOC)c1nc(-c2ccccc2)nc2ccccc12	26µM	0	0	0	0	0
Cc1ccc(C(=S)NCS(=O)(=O)c2ccc(C)cc2)cc1	0	0	26.9µM	0	0	0
Cc1ccc(OCCC(=O)N2CCN(c3ccc(O)cc3)CC2)cc1	7.3µM	0	0	0	0	0
O=C(Nc1cccc(S(=O)(=O)N2CCCCC2)c1)c1ccc(S(=O)(=O)C(F)F)cc1	21µM	0	0	0	0	0
CCc1c(C)nc(SCc2nc(-c3ccccc3)no2)[nH]c1=O	-	-	-	0	-	-
Cc1c(C(=O)NCCN(C)C)oc2ccc(S(=O)(=O)N3CCC4(CC3)OCCO4)cc12	0	0	0	0	0	0
O=C(Nc1ccc(NC(=O)c2ccc([N+](=O)[O-])o2)cc1Cl)c1ccco1	0	0	0	0	0	0
COc1cccc(CNC(=O)C2CCN(S(=O)(=O)c3ccccc3)CC2)c1	0	25µM	0	0	0	0
CC(NC(=O)c1ccccc1NC(=O)CN1CCc2ccccc2C1)c1ccccc1 (stereo not given)	13µM	0	0	0	0	0
COc1ccc(-c2cn3c(n2)sc2cc(C(=O)Nc4ccc(F)cc4Cl)ccc23)cc1	-	-	-	0	-	-
O=C(NC(Cc1ccccc1)C(=O)O)/C(=C\c1ccc(Cl)cc1)NC(=O)c1ccco1 (stereo not given)	0	0	0	0	?	?
Cc1ccc(NC(=S)N(C)C(c2ccccc2)c2ccccc2)cc1C	13µM	-	0	0	0	0
Cc1ccc(NNC(=O)c2cc(C)on2)c(C)c1	?	0	0	0	0	0
Cc1nnn(C23C[C@@H]4C[C@@H](CC(C(=O)N5CCN(c6ccccc6)CC5)(C4)C2)C3)n1	23.1µM	0	0	0	0	0
CCCOc1ccc(NC(=O)CC2C(=O)N(c3cccc(C)c3)C(=O)N2CCc2ccncc2)cc1 (stereo not given)	-	-	-	0	-	-
COc1ccc(CNC(=O)c2cccc(S(=O)(=O)N3CCCCC3)c2)cc1OC	?	-	0	0	0	0
O=C1CC2C(CCC23OCCO3)c2ccc3ccccc3c21 (stereo not given)	-	-	-	0	0	0
CCc1ccc2[nH]c(=O)c(C3C(C#N)=C(N)Oc4c3ccc3cccnc43)cc2c1 (stereo not given)	11.6µM	0	0	0	0	0
O=C1NC[C@H](c2ccccc2)OC(=O)[C@H](Cc2ccc(F)cc2)C/C=C\C[C@@H]1CC(=O)N(CCO)Cc1ccccc1	?	-	0	0	0	0
CSc1nsc(SC)c1C(=O)N1CCN(S(=O)(=O)c2ccc(C)cc2)C1C(C)C (stereo not given)	18µM	0	0	0	0	0
CCOc1ccc(NC(=O)CSc2ncc(-c3ccc(F)cc3)n2Cc2ccco2)cc1	16µM	0	0	0	0	0
Cc1ccc(CNC(=O)CCS(=O)(=O)c2ccc(Br)cc2)cc1	0	0	?	?	0	0
Cc1oc(-c2cccc(Cl)c2)nc1CN1CCC(C(=O)NC2CC2)CC1	0	-	0	0	0	0
O=C(C[C@@H]1C/C=C\C[C@H](NC(=O)OCC2c3ccccc3-c3ccccc32)C(=O)O[C@H](c2ccccc2)CNC1=O)NCCO	0	-	0	0	0	0
SMILES	ELG1 DNA repair	PKM2 activator	Tb PFK inh	Tb PGK inh	Rango dissoc inh	Rango complex inh
Cc1noc(C)c1CSCC(=O)N1CCN(c2ccc([N+](=O)[O-])cc2)CC1	21µM	0	0	0	0	0
Cc1cc(Cl)ccc1OCC(=O)OCC(=O)N(CC(C)C)c1c(N)n(Cc2ccccc2)c(=O)[nH]c1=O	0	-	0	0	0	0
O=C(CCc1ccc(Oc2cc([N+](=O)[O-])cc([N+](=O)[O-])c2)cc1)N1CCCCC1	13µM	0	0	0	0	0
O=C(c1ccco1)N1CCN(Cc2cccc3ccccc23)CC1	?	-	0	0	0	0
CC(=O)Nc1ccc2c(c1)N(C(C)=O)c1ccccc1CC2	20.6µM	0	0	0	0	0
O=C1N[C@@H](Cc2c[nH]c3ccccc23)COC(=O)[C@@H](Cc2ccc(F)cc2)CC/C=C/C[C@@H]1CC(=O)N(CCO)Cc1ccccc1	21µM	-	0	0	0	0
CCc1ccc(NC(=O)c2ccc3c(=O)n4c(nc3c2)CCCCC4)cc1	?	0	0	0	0	0
COc1ccc(S(=O)(=O)NCC(=O)NCc2cc(=O)n(C)c(=O)n2C)cc1C	0	0	0	0	0	0
O=C(Nc1ccc(S(=O)(=O)Nc2cnc3ccccc3n2)cc1)c1cccc(OC(F)F)c1	0	-	0	0	0	0
CC(C)(C)NC(=S)Nc1cccc(C(F)(F)F)c1	12µM	0	0	0	0	0
COc1cccc(NC(=O)C2CCN(Cc3cnn(-c4ccccc4)c3-n3cccc3)CC2)c1	18µM	0	0	0	0	0
COc1ccc(C(=O)N/N=C/c2ccc(OC)c(COc3ccc(F)cc3)c2)cc1	14.6µM	0	0	0	0	0
Cc1ccc(Oc2nc(CN3CCOCC3)nc3sc4c(c23)CCC(C)C4)cc1C (stereo not given)	13µM	0	0	0	0	0
CCOC(=O)c1ccc(S(=O)(=O)N2CCN(C(=O)c3cccc(S(=O)(=O)N4CC(C)OC(C)C4)c3)CC2)cc1 (stereo not given)	-	-	-	0	0	0
CN(Cc1ccccc1N1CCCC1)C(=O)c1cc2cc(Cl)ccc2o1	0	-	0	0	0	0
CCOc1cc(C(=O)NCCCNC(=O)c2cc(OCC)c(OCC)c(OCC)c2)cc(OCC)c1OCC	-	-	-	0	0	0
Cc1cc(Cl)c(S(=O)(=O)NC2CCCC2)cc1OCC(=O)NC1CCCCC1	9.2µM	0	0	0	0	0
O=C(CCS(=O)(=O)c1ccc(Cl)cc1)NCCc1c[nH]c2ccccc12	0	0	0	0	0	0
Cn1cc(CN2CCC(C(=O)Nc3ccc(Oc4ccccc4F)cc3)CC2)cn1	0	-	0	0	0	0

Screening results deposited in PubChem by National Center for Advancing Translational Sciences (NCATS).
